# Results reported in PubChem BioAssay (NCATS).
# For some assays here: Entries with a potency or affinity are not part of this list. Active and inactive are the calls of the source. Starred links: 1 amine or outer side, 2 acyl side, 3 side chain; linkers in the order of their positions; H or OH if unused. Positions of bridges follow the written chain, without caps; N, C: chain ends. Non-standard residues stand in square brackets, D forms with d. Residues, ends and D or L forms follow the SMILES beside them. ξ: configuration not given here. *: point of attachment. ΔAla(3-NHCONH2) = NC(=O)NC=C(N)C(=O)O; X1 = NC1=NCCC(C(N[*:1])C(=O)[*:2])N1; ξβ3hOrn = NCCCC(N)CC(=O)*; Dap = NC[CH](N)C(=O)O
# Assays:
# [1] = Ebola virus entry assay, green fluorescence channel
# [2] = Ebola virus entry assay, blue channel fluorescence
# [3] = Ebola virus entry assay, green fluorescence channel; remark: listed apart in the source
# [4] = Ebola virus entry assay, ratio channel readout
# [5] = Ebola virus entry assay, green channel fluorescence
# [6] = Ebola virus entry assay, blue channel fluorescence; remark: listed apart in the source
# [7] = Ebola virus entry assay, reporter ratio channel; AC50: Channel type: primary unless noted; outcome: Channel type: primary unless noted
# [8] = Ebola virus entry assay, blue channel (ratio component)
# [9] = Ebola virus entry assay, blue channel fluorescence; remark: listed apart in the source
# [10] = Ebola virus entry reporter assay, green channel fluorescence
# [11] = qHTS profiling of the MIPE4 collection as inhibitors of Plasmodium falciparum (3D7) proliferation (AID 743344);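 also: scaled between DMSO vehicle wells and 0.29 µM artemisinin as full inhibition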; details: P. falciparum 3D7 in erythrocytes, SYBR Green DNA fluorescence, 72 h
# In short: (§1)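 Parasite DNA was quantified by SYBR Green I fluorescence (ex 485, em 535 nm) after overnight lysis in saponin/Triton buffer at room temperature. Cultures at 0.3% parasitemia and 2.5% hematocrit were first exposed to compound for 72 h at 37 C; signals were normalised to artemisinin (0.29 uM) and vehicle wells.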
# [12] = qHTS profiling of the MIPE4 collection as inhibitors of Plasmodium falciparum (DD2) proliferation (AID 743345); details: P. falciparum Dd2 in erythrocytes, SYBR Green DNA, 72 h
# In short: as §1
# [13] = qHTS profiling of the MIPE4 collection as inhibitors of Plasmodium falciparum (DD2) proliferation (Rep 2) (AID 743346); details: P. falciparum Dd2 in erythrocytes, SYBR Green DNA, 72 h
# In short: as §1
# [14] = Ebola virus entry assay, ratio channel
# [15] = qHTS profiling of the MIPE4 collection as inhibitors of Plasmodium falciparum (HB3) proliferation (AID 743347);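 also: plate controls were DMSO vehicle wells for no effect and artemisinin wells for full effect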; details: P. falciparum HB3 in erythrocytes, SYBR Green DNA, 72 h
# In short: as §1
# [16] = at 28.5 µM (top of the series) unless noted
# [17] = at 0.217 µM (top of the series)
# For efficacy in this document: 0% is about no effect.
compound,measurement,setting,value
CN(C)/N=N/c1nc[nH]c1C(N)=O,efficacy,[1],-24.1% (inactive)
same,outcome,[2],inactive
same,outcome,[3],inactive
same,outcome,[4],inactive
same,outcome,[5],inactive
same,outcome,[6],inactive
same,outcome,[7],inactive
same,outcome,[8],inactive
NC(=O)N1c2ccccc2CC(=O)c2ccccc21,efficacy,[1],-11.2% (inactive)
same,outcome,[2],inactive
same,outcome,[3],inactive
same,outcome,[9],inactive
same,outcome,[5],inactive
same,outcome,[6],inactive
same,outcome,[7],inactive
same,outcome,[8],inactive
same,outcome,[10],inactive
O=C(O)COCCN1CCN(C(c2ccccc2)c2ccc(Cl)cc2)CC1 (stereo not drawn),efficacy,[1],-24.1% (inactive)
same,outcome,[2],inactive
same,outcome,[3],inactive
same,outcome,[4],inactive
same,outcome,[5],inactive
same,outcome,[6],inactive
same,outcome,[7],inactive
same,outcome,[8],inactive
same,outcome,[10],inactive
CC1Cc2ccccc2N1NC(=O)c1ccc(Cl)c(S(N)(=O)=O)c1 (stereo not drawn),"parasite growth, % of DMSO control",[11]; [16],83.7%
same,"parasite growth remaining, % of DMSO control (lower = more inhibition)",[12]; [16],34.3%
same,"parasite growth, % of control (lower = inhibition)",[13]; [16],84.2%
same,efficacy,[1],11.5% (inactive)
same,outcome,[2],inactive
same,outcome,[3],inactive
same,outcome,[4],inactive
same,outcome,[5],inactive
same,outcome,[6],inactive
same,outcome,[7],inactive
same,outcome,[8],inactive
C[C@H]1[C@H](NC(=O)/C(=N/OC(C)(C)C(=O)O)c2csc(N)n2)C(=O)N1S(=O)(=O)O (stereo in doubt),efficacy,[1],16.2% (inactive)
same,outcome,[2],inactive
same,outcome,[3],inactive
same,outcome,[14],inactive
same,outcome,[5],inactive
same,outcome,[6],inactive
same,outcome,[7],inactive
same,outcome,[8],inactive
same,outcome,[10],inactive
CCCN(CCC)CCc1cccc2c1CC(=O)N2,efficacy,[1],29.5% (inactive)
same,outcome,[2],inactive
same,outcome,[3],inactive
same,outcome,[4],inactive
same,outcome,[5],inactive
same,outcome,[6],inactive
same,outcome,[7],inactive
same,outcome,[8],inactive
NS(=O)(=O)c1cc2c(cc1Cl)NC=NS2(=O)=O,efficacy,[1],-8.1% (inactive)
same,outcome,[2],inactive
same,outcome,[3],inactive
same,outcome,[9],inactive
same,outcome,[5],inactive
same,outcome,[6],inactive
same,outcome,[7],inactive
same,outcome,[8],inactive
CC(C)(C(=O)O)c1ccc(C(O)CCCN2CCC(C(O)(c3ccccc3)c3ccccc3)CC2)cc1 (stereo not drawn),efficacy,[1],-13% (inactive)
same,outcome,[2],inactive
same,outcome,[3],inactive
same,outcome,[4],inactive
same,outcome,[5],inactive
same,outcome,[6],inactive
same,outcome,[7],inactive
same,outcome,[8],inactive
same,outcome,[10],inactive
Nc1[nH]c(=O)ncc1F,efficacy,[1],14.3% (inactive)
same,outcome,[2],inactive
same,outcome,[3],inactive
same,outcome,[4],inactive
same,outcome,[5],inactive
same,outcome,[6],inactive
same,outcome,[7],inactive
same,outcome,[8],inactive
same,outcome,[10],inactive
O=C(O)CCCc1ccccc1,efficacy,[1],-16.1% (inactive)
same,outcome,[2],inactive
same,outcome,[3],inactive
same,outcome,[4],inactive
same,outcome,[5],inactive
same,outcome,[6],inactive
same,outcome,[7],inactive
same,outcome,[8],inactive
same,outcome,[10],inactive
C[C@@H](O)[C@H]1C(=O)N2C(C(=O)O)=C(S[C@@H]3CN[C@H](C(=O)N(C)C)C3)[C@H](C)[C@H]12,efficacy,[1],17.9% (inactive)
same,outcome,[2],inactive
same,outcome,[3],inactive
same,outcome,[4],inactive
same,outcome,[5],inactive
same,outcome,[6],inactive
same,outcome,[7],inactive
same,outcome,[8],inactive
same,outcome,[10],inactive
Cc1ccc(-c2nc3ccc(C)cn3c2CC(=O)N(C)C)cc1,efficacy,[1],-21.9% (inactive)
same,outcome,[2],inactive
same,outcome,[3],inactive
same,outcome,[4],inactive
same,outcome,[5],inactive
same,outcome,[6],inactive
same,outcome,[7],inactive
same,outcome,[8],inactive
same,outcome,[10],inactive
NCCCC(N)CC(=O)NCC1NC(=O)C(CO)NC(=O)C(N)CNC(=O)C(C2CCN=C(N)N2)NC(=O)C(=CNC(N)=O)NC1=O (stereo not drawn) (H-[Dap]S[Dap](ξβ3hOrn)[ΔAla(3-NHCONH2)][X1]; lactam 1-C; configuration not given here),"parasite growth, % of DMSO control",[11]; [17],92.7%
same,"parasite growth, % of DMSO control",[11]; at 28.5 µM (top of the series),101%
same,"parasite growth remaining, % of DMSO control (lower = more inhibition)",[12]; [17],92.4%
same,"parasite growth remaining, % of DMSO control (lower = more inhibition)",[12]; at 28.5 µM (top of the series),100%
same,"parasite growth, % of control (lower = inhibition)",[13]; [17],121%
same,"parasite growth, % of control (lower = inhibition)",[13]; at 28.5 µM (top of the series),113%
same,"growth, % of control",[15]; [17],101%
same,"growth, % of control",[15]; at 28.5 µM (top of the series),86.8%
same,efficacy,[1],13% (inactive)
same,outcome,[2],inactive
same,outcome,[3],inactive
same,outcome,[4],inactive
same,outcome,[5],inactive
same,outcome,[6],inactive
same,outcome,[7],inactive
same,outcome,[8],inactive
same,outcome,[10],inactive
CC(S)C(=O)NCC(=O)O (stereo not drawn),efficacy,[1],-25.6% (inactive)
same,outcome,[2],inactive
same,outcome,[3],inactive
same,outcome,[4],inactive
same,outcome,[6],inactive
same,outcome,[7],inactive
same,outcome,[8],inactive
COc1cc(Cc2cnc(N)nc2N)cc(OC)c1OC,efficacy,[1],-22.6% (inactive)
same,outcome,[2],inactive
same,outcome,[3],inactive
same,outcome,[4],inactive
same,outcome,[5],inactive
same,outcome,[6],inactive
same,outcome,[7],inactive
same,outcome,[8],inactive
same,outcome,[10],inactive
CC(C)NC[C@@H](O)COc1ccc(CC(N)=O)cc1,efficacy,[1],-16.3% (inactive)
same,outcome,[2],inactive
same,outcome,[3],inactive
same,outcome,[4],inactive
same,outcome,[5],inactive
same,outcome,[6],inactive
same,outcome,[7],inactive
same,outcome,[8],inactive
same,outcome,[10],inactive
COc1ccccc1OCC(O)COC(N)=O (stereo not drawn),efficacy,[1],-13% (inactive)
same,outcome,[2],inactive
same,outcome,[3],inactive
same,outcome,[4],inactive
same,outcome,[5],inactive
same,outcome,[6],inactive
same,outcome,[7],inactive
same,outcome,[8],inactive
CCCC(CCC)C(=O)O,efficacy,[1],-11.7% (inactive)
same,outcome,[2],inactive
same,outcome,[3],inactive
same,outcome,[4],inactive
same,outcome,[5],inactive
same,outcome,[7],inactive
same,outcome,[8],inactive
same,outcome,[10],inactive
CN(CCOc1ccc(CC2SC(=O)NC2=O)cc1)c1ccccn1 (stereo not drawn),efficacy,[1],-12.2% (inactive)
same,outcome,[2],inactive
same,outcome,[3],inactive
same,outcome,[4],inactive
same,outcome,[5],inactive
same,outcome,[6],inactive
same,outcome,[7],inactive
same,outcome,[8],inactive
